Screens deposited in PubChem by National Center for Advancing Translational Sciences (NCATS).
Giardia FBPA inh = qHTS Assay for Inhibitors of Fructose-1,6-bisphosphate Aldolase from Giardia Lamblia; A8B2U2; purified Giardia FBPA; Potency, µM (series often up to 59.6 µM), inactives show at the highest dose activity, negative = inhibition, hits mostly inhibitors; 290,000 compounds, 0.71% hits; AID 2451, 2010; further: potency means the concentration at half of the fitted maximal effect; nearly all actives have a fitted effect of over 55% in size
Target sequence (A8B2U2 whole entry, looked up): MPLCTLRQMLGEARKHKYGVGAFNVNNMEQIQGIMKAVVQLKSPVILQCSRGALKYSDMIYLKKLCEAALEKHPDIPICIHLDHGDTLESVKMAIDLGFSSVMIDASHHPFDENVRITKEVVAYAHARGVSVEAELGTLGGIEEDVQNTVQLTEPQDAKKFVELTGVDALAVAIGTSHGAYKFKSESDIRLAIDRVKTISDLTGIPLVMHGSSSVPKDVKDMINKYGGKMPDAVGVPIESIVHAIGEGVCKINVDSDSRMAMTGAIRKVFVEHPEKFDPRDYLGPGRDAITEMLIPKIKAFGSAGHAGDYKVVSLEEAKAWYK
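40 nM FBPA preincubated 10 min at RT with compound (up to 57.5 uM final), then substrate plus GAPDH/TPI/NAD/arsenate coupling and diaphorase/resazurin added. Fluorescence read after 20 min at RT, 525/598 nm.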
HCMV inh = qHTS Assay for inhibitors of the human cytomegalovirus (HCMV) | HFF cells, HCMV-luciferase reporter, 72 h; active compounds read low | 410,000 compounds, 4.5% hits | activity change, negative = inhibition, % at 57.5 µM; in the data active means activity change below about -60%; inconclusive means no clear call, values can overlap the other calls; inactive means above about -39%
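Screen run at 2 compound doses on HFFs infected with reporter HCMV, MOI 1 PFU/cell. Luciferase activity from cell lysates at 72 h post infection gave inhibition relative to buffer-only and Salinomycin wells.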
Pf growth 48h = Primary qHTS for delayed death inhibitors of the malarial parasite plastid, 48 hour incubation | P. falciparum luciferase growth in erythrocytes, 48 h | Potency, µM (top dose mostly 28.7 µM), for inactives: at the highest dose activity change, negative = inhibition, hits mostly inhibitors | 310,000 compounds, 5.9% hits | AID 504832, 2011; further: potency means the concentration at half of the fitted maximal effect
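Parasite viability was followed by luminescence of a genomically integrated firefly luciferase. Cultures held 0.1% parasitemia at 2% hematocrit (final), incubated under 5% CO2 at 37 C.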
Sm TGR inh = qHTS Assay for the Inhibitors of Schistosoma Mansoni Peroxiredoxins | purified TGR, DTNB reduction, TNB absorbance 405 nm | Schistosoma mansoni thioredoxin glutathione reductase (TGR), Q962Y6 | 360,000 compounds, 3% hits | Potency, µM (titrated, usually from 114 µM), inactives show at the highest dose activity change, negative = inhibition, actives largely listed as inhibitors; further: potency means the concentration at half of the fitted maximal effect; nearly all actives have a fitted effect of over 60% in size
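First, TGR (20 nM dispensed) and NADPH were mixed with compound. Second, a 15 min room-temperature incubation followed. Third, further NADPH and then DTNB were added to start the reaction. Finally, TNB absorbance was monitored kinetically.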
Pf growth 96h = Primary qHTS for delayed death inhibitors of the malarial parasite plastid, 96 hour incubation; 320,000 compounds, 6.9% hits; P. falciparum luciferase reporter growth, 96 h; Potency, µM (titrated, usually from 28.7 µM), without a hit: at the top dose activity change, negative = inhibition, hits mostly inhibitors; further: potency means the concentration at half of the fitted maximal effect
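Erythrocytes infected with luciferase-expressing P. falciparum were dispensed at 2% hematocrit and 0.05% parasitemia (final), then incubated with compounds 96 hours at 37 C in 5% CO2. Luminescence after detection reagent addition reported growth.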
Numbers without * were called inactive; [ ] = dose if it differs, or a comment. A selection: hits, their analogues and other compounds. The true share with any hit is near 14%. Unless noted, the call rests on the fitted dose curve; in most records, active means well fitted curve in the direction sought with a large enough effect; inconclusive means small, poorly fitted or top-dose-only effect, or another doubt; inactive means no such curve, though single readings can be large; an effect the other way counts as inactive or inconclusive. On the % scale 0 is the no-effect control and ±100 the full control effect.

CN(C)Cc1nc2ccccc2c(=O)n1CC(=O)Nc1cccc(S(=O)(=O)N2CCOCC2)c1 was read as Giardia FBPA inh -8%, HCMV inh -24, Pf growth 48h -17%, Sm TGR inh 2% and Pf growth 96h 11%.
For CCOC(=O)c1sc(N)c(C(=O)OCC)c1COC(=O)C1CC(=O)N(Cc2ccco2)C1 (centres undefined) the results were Giardia FBPA inh -3%, HCMV inh 29, Pf growth 48h inconclusive, Sm TGR inh 40µM* and Pf growth 96h inconclusive.
`O=C(Nc1ccc2nc(SCC(=O)N3CCOCC3)sc2c1)c1ccc(Cl)cc1` gave HCMV inh -74* and Sm TGR inh -1%.
Screening CN(C)CCN(Cc1ccco1)c1ccccn1 returned HCMV inh -2.
COc1cc(C(=O)NCc2ccc(-c3nc4ccccc4s3)cc2)cc(OC)c1OC was read as Giardia FBPA inh 4%, HCMV inh 69, Pf growth 48h 53%, Sm TGR inh 1% and Pf growth 96h 6%.
`CCN(CC)CCNC(=O)COc1ccc(OC)cc1` gave Giardia FBPA inh -3%, HCMV inh -2, Pf growth 48h inconclusive, Sm TGR inh -1% and Pf growth 96h 3%.
`Cc1cccc(/C=N/NC(=O)c2ccncc2)n1` gave Giardia FBPA inh inconclusive, HCMV inh 6, Pf growth 48h -1%, Sm TGR inh 12% and Pf growth 96h 97%.
CCOc1ccc(/C=N/N2CCN(Cc3ccccc3)CC2)cc1 was read as Giardia FBPA inh 4%, HCMV inh 14, Pf growth 48h 24%, Sm TGR inh inconclusive and Pf growth 96h 0.74µM*.
CCOc1ccc(NC(=O)Nc2cccn(Cc3ccccc3)c2=O)cc1 was read as Giardia FBPA inh inconclusive, HCMV inh -84*, Pf growth 48h -15% and Pf growth 96h inconclusive.
`COc1cccc(Cn2c(SCC(=O)N3CCN(c4ccc(F)cc4)CC3)nc3ccccc32)c1` gave HCMV inh -15 and Sm TGR inh -1%.
For CCOC(=O)c1ccc(NC(=O)C2CCCN(c3ncnc4onc(C)c34)C2)cc1 (centres undefined) the results were HCMV inh -75* and Sm TGR inh -1%.
Screening O=C1CSC(=S)N1c1cccc(Br)c1 returned Giardia FBPA inh -9%, HCMV inh -77*, Pf growth 48h -6%, Sm TGR inh -3% and Pf growth 96h 42%.
Screening Cc1ccc(S(=O)(=O)c2nc(Nc3ccccc3)sc2Cl)cc1 returned Giardia FBPA inh -1%, HCMV inh -74*, Pf growth 48h 7%, Sm TGR inh -20% and Pf growth 96h 0%.
`CCO[C@H]1OC(C(=O)O)=C[C@@H](c2ccc(C(F)(F)F)cc2)[C@@H]1CCCO` gave Giardia FBPA inh -4%, HCMV inh 29, Pf growth 48h 18%, Sm TGR inh 4% and Pf growth 96h 41%.
`Cc1cc(C)n(-c2ccc(NC(=O)C3CCCCN3C(=O)c3ccoc3C)cc2)n1` (centres undefined) gave HCMV inh 0, Pf growth 48h -14%, Sm TGR inh -18% and Pf growth 96h 13%.
Cc1ccc2nc3c(nc2c1C)C(O)=C3O was read as Giardia FBPA inh -5%, HCMV inh 40, Pf growth 48h 14%, Sm TGR inh 7.9µM* and Pf growth 96h 22%.
Cc1ccc(CNC(=O)Cn2ccc3cc(S(=O)(=O)N4CCCC4)ccc32)o1 was read as Giardia FBPA inh 8%, HCMV inh 24, Pf growth 48h -2%, Sm TGR inh -29% and Pf growth 96h 34%.
For CC(C)c1ccccc1-n1c(SCc2cc(=O)oc3ccc4ccccc4c23)nnc1-c1cccnc1 the results were Giardia FBPA inh -17%, HCMV inh -33, Pf growth 48h 13µM*, Sm TGR inh 6% and Pf growth 96h 8.3µM*.
Screening O=c1c(Br)c(Br)cnn1-c1ccccc1 returned Giardia FBPA inh -3%, HCMV inh -97*, Pf growth 48h -28%, Sm TGR inh 3.2µM* and Pf growth 96h -2%.
For Nc1cc(SCc2ccc([N+](=O)[O-])cc2)ncn1 the results were HCMV inh 14.
`CC(C)NC(=S)NC(=O)/C=C/c1ccc(F)cc1` gave Giardia FBPA inh 2%, HCMV inh -76*, Pf growth 48h -12%, Sm TGR inh -19% and Pf growth 96h -19%.
Screening O=C(Nc1cc(S(=O)(=O)N2CCOCC2)ccc1N1CCCC1)c1ccc(Cl)cc1 returned HCMV inh 3, Pf growth 48h 15µM*, Sm TGR inh -6% and Pf growth 96h inconclusive.
For Cc1nc(-c2ccc(Cl)cc2)sc1C1(C)CC(c2ccc(F)cc2)=NO1 (centres undefined) the results were Giardia FBPA inh -5%, HCMV inh -13, Pf growth 48h 8%, Sm TGR inh -30% and Pf growth 96h 44%.
COC(=O)[C@@H](NC(=O)N1CCc2nc(-c3ccc(OC)cc3C)c3c(c2C1)CO[C@@H](c1ccccc1)C3)C(C)C was read as Giardia FBPA inh 0%[12.9 µM].
Cc1cc(OCC(=O)c2ccc(F)cc2)ccc1N1C(=O)CCC1=O was read as Giardia FBPA inh 2%, HCMV inh -28, Pf growth 48h 2%, Sm TGR inh 7% and Pf growth 96h 9.3µM*.
`O=c1c2c(nc3c(-c4ccc(Cl)cc4)c[nH]n13)CCCC2` gave Giardia FBPA inh 13%, HCMV inh -78*, Pf growth 48h 4.7µM*, Sm TGR inh -11% and Pf growth 96h 5%.
Screening COc1ccccc1C(=O)NCCC(=O)Nc1ccc(S(=O)(=O)Nc2ncccn2)cc1 returned HCMV inh -25, Pf growth 48h inconclusive, Sm TGR inh -4% and Pf growth 96h -28%.
COc1ccc(-c2nnc3sc(-c4ccccn4)nn23)cc1 was read as Giardia FBPA inh 1%, Pf growth 48h -11%, Sm TGR inh -18% and Pf growth 96h 18%.
O=C1Nc2ccccc2/C1=N\c1sc2c(c1C(=O)Nc1ccccc1)CCCC2 was read as Giardia FBPA inh -2%, HCMV inh 36, Pf growth 48h 7.4µM*, Sm TGR inh 1% and Pf growth 96h 2.3µM*.
Screening CCCNC(=O)c1ccc(N2CCC3(CC2)CC(c2ccccc2)=NO3)c(NC(=O)c2cccc(C)c2)c1 returned Giardia FBPA inh -5%, HCMV inh -35, Pf growth 48h 8.3µM*, Sm TGR inh 0% and Pf growth 96h 1.9µM*.
